{
  "source": "PubChem BioAssay (NCI)",
  "note": "This is part of a sample that, as a whole, favours compounds with a hit. Of some 83,000 tested, about 20% had one in any assay.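 Percent growth is the endpoint: 0 to 100 indicates growth inhibition (40 means 60% inhibition), 0 means no net growth, and negative values indicate cell death.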 A number with no mark means an inactive call. Calls of active or inactive are those of the source. The calls were made as follows: active = growth percent below 10; inactive = the rest.",
  "data": [
    {"tested_on": "HL-60(TB) leukemia", "assay": "NCI-60 one-dose screen, 48 h (100 = growth as untreated, 0 = no growth, -100 = all killed)", "conditions": "10 µM unless noted", "values": [
      {"smiles": "O=C1OC(c2ccc(Cl)c(Cl)c2)=C/C1=C/c1cccc([N+](=O)[O-])c1", "growth": "103%"},
      {"smiles": "O=C(OCc1nc2nc(Cl)nc(N3CCOCC3)c2[nH]1)n1ccnc1", "growth": "-30.1% (active)"},
      {"smiles": "C[N+](C)(C)C(=O)c1ccccc1", "growth": "125%"},
      {"smiles": "Cc1ccc(C(C)C)cc1NC(=O)Nc1ccc([N+](=O)[O-])cc1", "growth": "-8.6% (active)"},
      {"smiles": "Cn1cc(-c2csc(-c3c[nH]c4ccc(F)cc34)n2)c2ccnc(Cl)c21", "growth": "72%"},
      {"smiles": "O=C(/C=C/c1ccc([N+](=O)[O-])o1)NNC(=O)c1cc2ccccc2cc1O", "growth": "1.21% (active)"},
      {"smiles": "Cc1nc2c(c(=O)[nH]1)OCN(Cc1ccccc1)C2", "growth": "96.5%"},
      {"smiles": "N=C(N)SCc1c2ccccc2c(CSC(=N)N)c2ccccc12", "growth": "20.8%"},
      {"smiles": "NS(=O)(=O)c1ccc(CCn2c(SCC(=O)N/N=C/c3ccccc3O)nc3ccccc3c2=O)cc1", "growth": "-25.5% (active)"},
      {"smiles": "COC1OC(C(COC(C)=O)OC(C)=O)C(OC(C)=O)C(OC(C)=O)C1OC(C)=O", "note": "(centres undefined)", "growth": "132%"},
      {"smiles": "Cc1cn(-c2cc(C(=O)Nc3cccc(-n4ccc5c(NC(=O)c6ccccc6)nccc54)c3)cc(C(F)(F)F)c2)cn1", "growth": "3.73% (active)"},
      {"smiles": "Clc1ccc2c(c1)C(c1c[nH]c3ccccc13)(c1c[nH]c3ccccc13)CCO2", "growth": "82%"},
      {"smiles": "COc1ccc2nccc(/C=C/c3ccnc4ccc(OC)cc34)c2c1", "growth": "63.5%"},
      {"smiles": "Clc1cccc(Cl)c1/C=C/c1cc(/C=C/c2c(Cl)cccc2Cl)[nH]n1", "growth": "12.6%"},
      {"smiles": "CN(CCC(=O)c1ccccc1)CCC(=O)c1ccccc1", "growth": "75.4%"},
      {"smiles": "C/C=C/C1=CN2C(=O)c3cc(OC4OC(C)C(NC)C(C)(O)C4O)c(C)cc3N=C[C@@H]2C1", "note": "(some centres undefined)", "growth": "-4.41% (active)"},
      {"smiles": "Cc1ccc(NC(=S)/N=c2/n(-c3ccccc3)nc3n2CCN3C2=NCCN2)cc1", "growth": "156%"},
      {"smiles": "C[n+]1cc2cc3c(cc2c2ccccc21)OCO3", "growth": "87.5%"},
      {"smiles": "CNCc1cccc2c1OCCOCCOCCN(C)S(=O)(=O)c1ccc(cc1)-c1cnc(N)c(n1)C(=O)N2", "growth": "-37% (active)"},
      {"smiles": "CCOC(=O)C(Br)=P(c1ccccc1)(c1ccccc1)c1ccccc1", "growth": "94.2%"},
      {"smiles": "CCCCCCCCCCCCCCCCCc1nccn1CCO", "growth": "64.4%"},
      {"smiles": "N#Cc1ccc(-c2ccc(COc3ccc(CC4SC(=O)NC4=O)cc3)cc2)cc1", "note": "(centres undefined)", "growth": "70.5%"},
      {"smiles": "CCn1c(O)c(/C=N/NC(=O)C(C)c2ccc(CC(C)C)cc2)sc1=S", "note": "(centres undefined)", "growth": "-32.5% (active)"},
      {"smiles": "CCN(CCNc1ccc(C)c2sc3cc(Cl)ccc3c(=O)c12)CC(C)O", "note": "(centres undefined)", "growth": "9.78% (active)"}
    ]}
  ]
}
